Assay results from PubChem BioAssay (NCI).
Compounds without any hit were thinned out: in the full panel of roughly 83,000, 20% have a hit.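 Interpretation: 100, growth as untreated; towards 0, rising growth inhibition; 0, no net growth; 0 to -100, cell death. Compounds scoring below 10 were considered active.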 A number with no mark means an inactive call. Activity calls are given as the source filed them.

Tests used:
Test in all cases: NCI-60 one-dose screen, 48 h (100 = growth as untreated, 0 = no growth, -100 = all killed)
Conditions in all cases: 10 µM unless noted
SR leukemia = tested on: SR leukemia
RPMI-8226 leukemia = tested on: RPMI-8226 leukemia
OVCAR-8 ovarian = tested on: OVCAR-8 ovarian
OVCAR-5 ovarian = tested on: OVCAR-5 ovarian
OVCAR-4 ovarian = tested on: OVCAR-4 ovarian
SK-OV-3 ovarian = tested on: SK-OV-3 ovarian
IGROV1 ovarian = tested on: IGROV1 ovarian
OVCAR-3 ovarian = tested on: OVCAR-3 ovarian
HS 578T breast = tested on: HS 578T breast
NCI/ADR-RES ovarian = tested on: NCI/ADR-RES ovarian
T-47D breast = tested on: T-47D breast
BT-549 breast = tested on: BT-549 breast
MDA-MB-435 melanoma = tested on: MDA-MB-435 melanoma
SW-620 colon = tested on: SW-620 colon
MCF7 breast = tested on: MCF7 breast
HCT-116 colon = tested on: HCT-116 colon
HCC-2998 colon = tested on: HCC-2998 colon
KM12 colon = tested on: KM12 colon

| SMILES | growth (SR leukemia) | growth (RPMI-8226 leukemia) | growth (OVCAR-8 ovarian) [%] | growth (OVCAR-5 ovarian) [%] | growth (OVCAR-4 ovarian) [%] | growth (SK-OV-3 ovarian) | growth (IGROV1 ovarian) | growth (OVCAR-3 ovarian) | growth (HS 578T breast) | growth (NCI/ADR-RES ovarian) [%] | growth (T-47D breast) | growth (BT-549 breast) | growth (MDA-MB-435 melanoma) | growth (SW-620 colon) [%] | growth (MCF7 breast) | growth (HCT-116 colon) | growth (HCC-2998 colon) | growth (KM12 colon) [%] |
| --- | --- | --- | --- | --- | --- | --- | --- | --- | --- | --- | --- | --- | --- | --- | --- | --- | --- | --- |
| Cc1nc(N)nc(SCc2ccccc2)c1Br | 74.4% | 81.1% | 89.9 | 111 | 86.2 | 84.2% | 82.7% | 107% | 87.6% | 95.9 | 65.2% | 76.4% | 111% | 104 | 79.8% | 89% | 117% | 98.6 |
| CCCCOc1c(N)cccc1C(=O)OCCN(CC)CC | 83.9% | 123% | 92.8 | 113 | 107 | 108% | 104% | 101% | 102% | 106 | 93.3% | 93.6% | 111% | 102 | 103% | 79.2% | 90.2% | 102 |
| O=C(Cn1c2ccccc2c2ccncc21)N/N=C/c1cc(O)c(O)c(O)c1 | 106% | 100% | 103 | 111 | 110 | 99.4% | 107% | 106% | 105% | 103 | 98.2% | 107% | 111% | 109 | 106% | 101% | 105% | 95.3 |
| COc1ccc2c(c1)OC(N(C(C)=O)C(C)=O)=C(C#N)C2c1ccc(F)cc1 (stereo unspecified) | 12.4% | 3.13% (active) | 38.5 | 65.2 | 81.9 | 23.9% | 56.1% | 11.9% | 23.6% | 30.6 | 42% | 38.1% | -29.2% (active) | 20.9 | 17.8% | 25.5% | 59.2% | 25.6 |
| O=C(Nc1cccc([N+](=O)[O-])c1)Nc1cccc([N+](=O)[O-])c1 | 38.2% | 12.4% | 63.3 | 89.6 | 39.3 | 87.6% | 63.6% | 27.6% | 94.6% | 52.1 | 6.88% (active) | 50.5% | 63.1% | 45.4 | 20.7% | 37.3% | 45.2% | 27.7 |
| Cc1ccc(-c2cc(-c3nnc(SCC(=O)c4ccccc4)o3)c3ccccc3n2)cc1 | 77.4% | 106% | 100 | 92 | 86 | 106% | 94.1% | 97.7% | 101% | 91.9 | 93% | 93.4% | 93.5% | 101 | 91.2% | 99% | 99.6% | 94.1 |
| O=c1c2ccccc2sc2c(N3CCCC3)nc3ccccc3c12 | 81.5% | 92.8% | 93.6 | 112 | 95.2 | 118% | 85.8% | 107% | 89.6% | 102 | 81.2% | 111% | 112% | 95 | 65.8% | 78% | 107% | 85.5 |
| O=c1c(-c2ccc3c(c2)OCO3)coc2c(CO)c(O)ccc12 | 13.4% | 2.57% (active) | 24.3 | 35.8 | 41.7 | -18.3% (active) | 5.08% (active) | -55.1% (active) | 6.65% (active) | 52 | 19.2% | -43% (active) | 49.9% | 38.1 | 20.6% | -8.96% (active) | 4.46% (active) | 26.8 |
| Nc1ncnc2c1ncn2C1OC(COC(c2ccccc2)(c2ccccc2)c2ccccc2)C(O)C1O (stereo unspecified) | 89.6% | 82.1% | 96.7 | 85.7 | 95.2 | 123% | 107% | 106% | 84.1% | 89.2 | 103% | 94% | 99.6% | 98 | 94.2% | 92.4% | 78.9% | 99.2 |
| O=C1OC(N(Cc2ccc(Cl)cc2)c2ccccc2)c2ccccc21 (stereo unspecified) | 97.8% | 97.2% | 107 | 109 | 116 | 97.2% | 90.7% | 104% | 108% | 105 | 89.2% | 103% | 109% | 101 | 94.9% | 97% | 102% | 98.2 |
| Cc1c(Cl)ccc2c(C(=O)Cl)cc(-c3ccccc3)nc12 | 91.8% | 92.2% | 99.7 | 97.1 | 88.5 | 99.4% | 107% | 104% | 98.9% | 101 | 90.9% | 94.8% | 98.3% | 97.5 | 87.6% | 102% | 109% | 102 |
| O=S(=O)(CCN1CCOCC1)Nc1cc(-c2ccc3ncnc(Nc4ccc(F)c(Cl)c4)c3c2)cnc1Cl | 18.8% | 9.83% (active) | 16.1 | 12.1 | 11.5 | -25.4% (active) | -24.1% (active) | -8.19% (active) | -18.3% (active) | 48.6 | -32.6% (active) | -9.24% (active) | 6.92% (active) | 30.4 | 13.6% | 18.9% | 17.4% | 20.8 |
| O=C(CSc1nnc(-c2cc3c([nH]c4ccccc43)c(-c3cccc(O)c3)n2)n1-c1ccccc1)c1ccccc1 | 18.6% | 43.4% | 57.3 | 104 | 50.1 | 92.8% | 61.2% | 40.6% | 73.3% | 64 | 53% | 56% | -33.3% (active) | 50 | 13.7% | 29.7% | 96% | 60.1 |
| Cc1ccc2nc(-c3ccc(-n4on4-c4ccc(/C=C/c5ccc(-n6on6-c6ccc(-c7nc8ccc(C)cc8s7)cc6)cc5S(=O)(=O)O)c(S(=O)(=O)O)c4)cc3)sc2c1 | 113% | 102% | 116 | 105 | 118 | 113% | 101% | 107% | 116% | 109 | 95.5% | 114% | 110% | 117 | 110% | 103% | 107% | 103 |
| COC(=O)c1ccc(NC(N)=NCC(C)(C)COc2ccc(C(F)(F)F)cc2)nc1 | -32.3% (active) | 10.9% | 52.2 | 72 | 40.6 | 106% | 21.3% | 50% | 86.3% | 44.6 | 28.7% | 66.5% | 58.3% | 27.3 | 8.58% (active) | 0.764% (active) | 2.3% (active) | 46.7 |
| CCN(CC)CCN1C(=O)c2c(c3c4ccccc4[nH]c3c3[nH]c4ccccc4c23)C1=O | 4.92% (active) | 74.9% | 78.5 | 88.7 | 72 | 83.1% | 83.3% | 95.4% | 86.7% | 71.3 | 81.8% | 83% | 95.6% | 46.9 | 62% | 67% | 53.1% | 85.2 |
| O=c1c2ccccc2[nH]n1Cc1ccc2c(c1)OCO2 | 115% | 90.5% | 104 | 95.7 | 105 | 112% | 111% | 104% | 103% | 113 | 88.9% | 107% | 105% | 108 | 90.8% | 99.9% | 106% | 102 |
